Test results as given in PubChem BioAssay AID1259415 (National Center for Advancing Translational Sciences (NCATS), 2018).
Hit rate of the full screen: of about 410,000 compounds, about 18,000 (4.4%) were called active. Not shown: some 7% with an inconclusive outcome. Cut-off read from the data, not from the text of the source: active = activity change below about -60%; inconclusive = no clear call, values can overlap the other calls; inactive = above about -39%. Many of the other results were omitted from the sample, so actives are more common in it than they were.

Assay: qHTS Assay for inhibitors of the human cytomegalovirus (HCMV)
Settings: HFF cells, HCMV-luciferase reporter, 72 h; at 57.5 µM; hits give low values
Method in brief: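 Inhibition of viral replication was scored as loss of reporter luminescence in HFFs infected with HCMV-luciferase (MOI 1 PFU/cell) for 72 h; compounds tested at 2 doses, normalized to buffer and Salinomycin controls.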
% is set by controls: 0 for no effect and ±100 for the full control effect.

| SMILES | activity change, negative = inhibition |
| --- | --- |
| CCN(CC)S(=O)(=O)c1nnc(NC(=O)COc2ccccc2Cl)s1 | -5.69% (inactive) |
| CC(C)NS(=O)(=O)c1ccc(OCC(=O)Nc2ccc3c(c2)OCCO3)cc1 | -82.2% (active) |
| Cc1nc2nc(SCC(=O)N(Cc3ccccc3)C(C)C)nn2c(C)c1Cc1ccccc1Cl | -0.509% (inactive) |
| CCOc1ccccc1CNC(=O)C1CCCN(S(=O)(=O)c2ccc3c(ccn3C)c2)C1 (stereo not given) | -5.75% (inactive) |
| COc1ccc(NC(=O)C(CC(C)C)NS(=O)(=O)c2ccc3c(c2)CCN3C(C)=O)cc1OC (stereo not given) | -16% (inactive) |
| Cc1cc(C)c(S(=O)(=O)NN=C2c3ccccc3[C@H]3Cc4csc[n+]4[C@@H]23)c(C)c1 | -27.2% (inactive) |
| CCOc1cccc(C(=O)Nc2nnc(S(=O)(=O)N(C)c3ccc(C)cc3)s2)c1 | -25.8% (inactive) |
| CC(C)CNc1cccc2c1S(=O)(=O)N[C@H](C)CO2 | -8.73% (inactive) |
| Cc1cccc(CSc2nc3ccncc3n2Cc2ccc(C(=O)O)cc2)c1 | 9.17% (inactive) |
| COc1cc(OC)c(NC(=O)N2CC3CCCN3c3ccccc32)cc1Cl (stereo not given) | -10.2% (inactive) |
| Cc1nn(-c2ccc(N3CCCCC3)nn2)c(C)c1CCC(=O)NCc1ccc(F)cc1 | -11.9% (inactive) |
| CC(=O)N/C(=N/c1nc(C)cc(C)n1)Nc1ccc(F)cc1F | -32.1% (inactive) |
| CCCCN(CC)CCCNC(=O)c1nn(C)c2c1CS(=O)(=O)c1ccccc1-2 | -8.91% (inactive) |
| Cc1nn(-c2ccccc2)c(-n2cccc2)c1C(=O)O | -33.7% (inactive) |
| CC(C)(C)OC(=O)N1CCC(c2c(C(=O)Nc3ccc4c(c3)OCO4)cnn2-c2ccccc2)CC1 | -8.71% (inactive) |
| COc1cc2[nH]c(=O)n(Cc3ccc(C(=O)NCc4ccc(C)cc4)cc3)c(=O)c2cc1OC | -0.48% (inactive) |
| CCOc1ccccc1C(=O)NCc1ccc2c(c1)CCN2C(=O)c1ccc(F)cc1 | -15.6% (inactive) |
| CC(C)(C)c1ccc(Oc2ccc(N)cc2)cc1 | -86.3% (active) |
| O=C(CNS(=O)(=O)c1ccc2ccccc2c1)Nc1ccc(F)c(F)c1F | 0% (inactive) |
| NC(=O)c1ccc(NC(=O)COC(=O)c2c3c(nc4ccccc24)/C(=C\c2ccc4c(c2)OCO4)CCC3)cc1 | -90.6% (active) |
| CC(=O)Nc1ccccc1OC(=O)N1CCOCC1 | -15.8% (inactive) |
| Cc1ccc(C(=O)Nc2ccc(OCc3cc(=O)n4c5c(sc4n3)CCCC5)cc2)cc1 | 7.24% (inactive) |
| Fc1ccccc1Oc1ncnc2c1oc1ccccc12 | -3.15% (inactive) |

| SMILES | activity change, negative = inhibition |
| --- | --- |
| Cc1ccc2oc(=O)c3cnn(CC(=O)NCc4ccccc4Cl)c3c2c1 | -4.14% (inactive) |
| Cc1cccc(-c2nc(SCC(=O)Nc3cc(C)on3)c3c(=O)n(C)c(=O)n(C)c3n2)c1 | -3.8% (inactive) |
| COc1ccc(S(=O)(=O)N2CCN(c3ncnc4c(-c5ccccc5)nsc34)CC2)cc1 | 3.62% (inactive) |
| O=C(CNC(=O)c1ccco1)NNC(=O)c1ccc(Br)cc1 | -4.75% (inactive) |
| CCS(=O)(=O)c1ccc2c(c1)N(S(=O)(=O)c1ccccc1)CC(C(=O)O)O2 (stereo not given) | 4.24% (inactive) |
| COc1ccc(CCNC(=O)COC(=O)Cc2cc(OC)c(OC)c(OC)c2)cc1 | -11.8% (inactive) |
| Cc1c(Cl)cccc1NC(=O)N1CCN(C(=O)c2nsc3ccccc23)CC1 | 0% (inactive) |
| COc1cccc(-n2c(SCC(=O)c3c[nH]c4ccccc34)nc3ccccc3c2=O)c1 | -93.8% (active) |
| Cc1[nH]c2ccccc2c1C(=O)COC(=O)c1c(-c2ccccc2)noc1C | -67.3% (active) |
| CCOC(=O)CNC(=O)CSc1ccc2nnc(-c3cccnc3)n2n1 | 49.6% (inactive) |
| O=C(NNC(=O)c1ccccc1O)c1ccccc1O | -97% (active) |
| C=C1C(=O)[C@]23C[C@H]1CCC2[C@@]1(C)C(C[C@@H]3O)[C@](C)(C(=O)O)CC[C@@H]1O (stereo not given in full) | -81.2% (active) |
| COc1ccc(Cn2ccnc2SCC(=O)Nc2ccc3c(c2)OCO3)cc1 | -2.47% (inactive) |
| CCOC(=O)c1[nH]c(C)c(CCC(=O)NCc2ccccc2C)c1C | -16.4% (inactive) |
| Cc1[nH]c(N)nc(=S)c1CCCNc1ccccc1 | -99.8% (active) |
| Cc1nn(C(C)C(=O)N2CCOCC2)c(=O)c2nn(-c3ccccc3)c(C)c12 (stereo not given) | -17.5% (inactive) |
| COc1ccc(N2CCN(C(=O)CCSCc3ccccc3F)CC2)cc1 | -16.4% (inactive) |
| CCC(C)(C)NC(=O)CN(Cc1cccs1)C(=O)CNS(=O)(=O)c1ccc(F)cc1 | -8.36% (inactive) |
| COc1ccc(OC)c(NC(=O)CSc2nc3ccccc3nc2N2CCCCC2)c1 | 19.8% (inactive) |
| COc1ccc(S(=O)(=O)N[C@H]2CC[C@@]34CCCN3C(=O)CCC[C@H]4[C@H]2Cc2ccccc2)cc1 | -13.9% (inactive) |
| CCCn1c2ccccc2c2cnn(CC(=O)NCCCOC(C)C)c(=O)c21 | -18.7% (inactive) |
| CCCCCn1c(CCNC(=O)c2ccc(F)cc2)nc2ccccc21 | -18.8% (inactive) |
| C/C(=N\NC(=O)Cc1ccccc1[N+](=O)[O-])c1cccnc1 | 44.6% (inactive) |

| SMILES | activity change, negative = inhibition |
| --- | --- |
| Cc1scc(C(=O)NNC(=S)NCc2ccccc2)c1C | -63.5% (active) |
| Cc1cc(C)c2cc(C#N)c(N3CCNCC3)nc2c1 | -15.9% (inactive) |
| CCC(=O)Nc1c(C(=O)N2CCN(c3ccc(F)cc3)CC2)oc2ccccc12 | -20.1% (inactive) |
| Oc1ccccc1-c1nc(/C=C/c2ccc(F)cc2)no1 | 94.7% (inactive) |
| CN(O)C(=S)c1ccccc1 | -97.9% (active) |
| COCc1c(C(=O)N/N=C/C2CC=CCC2)nnn1-c1nonc1N (stereo not given) | 65.4% (inactive) |
| COc1ccc2c(c1)[C@]13CCCCC1C(C2)N(C)CC3 (stereo not given in full) | -2.65% (inactive) |
| CN1c2ccc(Cl)cc2-c2nc(SCC(=O)Nc3cc(F)ccc3F)ncc2S1(=O)=O | -32.3% (inactive) |
| COc1cccc2sc(Nc3nc(C)c(C(C)=O)s3)nc12 | -77% (active) |
| O=C(NCCCNC(=O)NC1CCCCC1)NC1CCCCC1 | -14.1% (inactive) |
| Cc1ccc(C(=O)N/C(=C\c2cn(S(=O)(=O)N(C)C)c3ccccc23)C(=O)N2CCCC2)cc1 | -95.9% (active) |
| Cc1ccc(C)c(N2CCN(C(=O)CN3C(=O)COc4ccc(S(=O)(=O)N5CCCCCC5)cc43)CC2)c1 | -10.9% (inactive) |
| CCOC(=O)[C@H]1[C@H]2COc3ccc(Br)cc3[C@@H]2N2C(=O)CN(C)C(=O)[C@@]12C | 4.78% (inactive) |
| CC(C)c1ccc(C2CC(=O)N3CN(C4CCCCC4)CSC3=C2C#N)cc1 (stereo not given) | -5.74% (inactive) |
| O=[N+]([O-])c1ccc(Oc2ccc(F)cc2Br)c2ccncc12 | -78.1% (active) |
| Cc1nc(/N=C(\N)NC(=O)NC2CCCCC2)nc2ccccc12 | -84.3% (active) |
| O=C(CSc1nc2c(c(=O)[nH]1)CN(Cc1ccc(F)cc1)CC2)Nc1ccccc1Cl | -10.3% (inactive) |
| COc1ccc(NC(=O)CN(C)C(=O)c2n[nH]c3ccccc23)cc1 | 5.1% (inactive) |
| CCOC(=O)C1C(C)C(C(C)(C)C)N(S(=O)(=O)c2ccc(C)cc2)C1c1ccccc1 (stereo not given) | -77.2% (active) |
| CCc1nn(CC(=O)NCC(C)c2ccccc2)c(=O)c2cc3occc3n12 (stereo not given) | -13.6% (inactive) |
| CCOc1ccccc1CN1CCN(C2CCC2)CC1CCO (stereo not given) | -93.5% (active) |
| COc1ccc(NS(=O)(=O)c2cccc(C(=O)NCCc3ccc(S(N)(=O)=O)cc3)c2)cc1 | -1.91% (inactive) |
| CC(C)c1ccc(Nc2ncccc2C#N)cc1 | 52.9% (inactive) |

| SMILES | activity change, negative = inhibition |
| --- | --- |
| Cc1ccc(/C=N/NC(=S)NC2CCCCC2)o1 | -8.71% (inactive) |
| O=C(NCC1CCCCC1)NCC1CCCCC1 | -74.2% (active) |
| CCCn1c(N)c(C(=O)CSc2nnc(Cc3cccs3)n2C2CC2)c(=O)[nH]c1=O | -9.71% (inactive) |
| COc1ccc(NC(=O)C(C)SCc2ccccc2)cc1 (stereo not given) | -10.8% (inactive) |
| COc1ccc(S(=O)(=O)Nc2cc3c(C(=O)OC(C)C)c(C)oc3c3ccccc23)cc1 | 4.89% (inactive) |
| CN=c1scc(-c2cc(OC)ccc2OC)n1/N=C/c1c(C)[nH]c2ccccc12 | -85.5% (active) |
| CC(C)Cn1c(=O)c2ccccc2n2c(-c3cccc(Cl)c3)nnc12 | 2.19% (inactive) |
| COc1ccc(N(CC(=O)Nc2ccc(F)c(F)c2)S(=O)(=O)c2c(C)[nH]c(=O)[nH]c2=O)cc1 | 0% (inactive) |
| NC(=O)c1ccc(Nc2ccc3c(c2)CCC3)c([N+](=O)[O-])c1 | -8.76% (inactive) |
| C=CCNC(=S)NNC(=O)c1ccc(Br)o1 | -7.15% (inactive) |
| Cc1ccc(S(=O)(=O)c2nnn3c2nc(N2CCN(c4ccccc4F)CC2)c2cc(Cl)ccc23)cc1C | 11.3% (inactive) |
| O=C(CSc1nn(-c2ccc(F)cc2)c(=S)s1)NC1CCS(=O)(=O)C1 (stereo not given) | -34.3% (inactive) |
| COc1cc2c(=O)c(S(=O)(=O)c3ccc(C(C)C)cc3)cn(Cc3ccccc3C)c2cc1OC | 23.6% (inactive) |
| Cc1nn(CC(=O)NCCc2ccccc2)c(=O)c2c1sc1ccccc12 | 0.0704% (inactive) |
| CCC(C)NC(=O)Cn1c(=O)n(-c2ccc(Cl)cc2)c(=O)c2c3c(sc21)CCCC3 (stereo not given) | 12.8% (inactive) |
| COc1cc(OC)c(NC(=O)c2cnc(N3CCCC3)nc2C)cc1Cl | -14.2% (inactive) |
| NC(=O)c1ncc(C(F)(F)F)cc1Oc1ccc(F)cc1 | 0.451% (inactive) |
| Cn1ncc2c(Nc3cccc4ccccc34)ncnc21 | 87.3% (inactive) |
| COc1ccccc1N1CCN(CC(=O)Nc2ccnn2C2CCCC2)CC1 | -12% (inactive) |
| CCCNC(=O)C1CCN(c2nc3ccc(C)cc3[nH]2)CC1 | 0% (active) |
| Cc1ccc(S(=O)(=O)N(C)C)cc1NC(=O)c1ccc(-n2cncn2)c([N+](=O)[O-])c1 | -7.42% (inactive) |
